These results are taken from PubChem BioAssay (NCI).

Common to all, as to experiment: NCI-60 one-dose screen, 48 h (100 = growth as untreated, 0 = no growth, -100 = all killed)
Common to all, as to conditions: 10 µM

Test [1] concerns RPMI-8226 leukemia.
The test system of test [2] is OVCAR-8 ovarian.
Test [3] has as its system OVCAR-5 ovarian.
Test [4] relates to OVCAR-4 ovarian.
Test [5] deals with SK-OV-3 ovarian.
Test [6] relates to IGROV1 ovarian.
The test system of test [7] is OVCAR-3 ovarian.
The test system of test [8] is HS 578T breast.
Test [9] deals with NCI/ADR-RES ovarian.
The subject of test [10] is T-47D breast.
Test [11] has as its system BT-549 breast.
In test [12] the test system is MDA-MB-435 melanoma.
In test [13] the test system is SW-620 colon.
In test [14] the test system is MCF7 breast.
Test [15] has as its system HCT-116 colon.
Test [16] deals with HCC-2998 colon.
The subject of test [17] is KM12 colon.
Test [18] deals with SR leukemia.

This is part of a sample that, as a whole, favours compounds with a hit. Of some 83,000 tested, about 20% had one in any assay.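 Interpretation: 100, growth as untreated; towards 0, rising growth inhibition; 0, no net growth; 0 to -100, cell death. Compounds scoring below 10 were considered active.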 Values without a mark were called inactive. Activity calls are given as the source filed them.

For the compound `O=C(c1ccccc1)C(Sc1ccccc1)c1ccccc1` (stereo not given), the growth in test [1] is 81.7%; in [2], 86.8%; in test [3], 96%; in test [4] it was 78.7%; in test [5], 103%; in test [6] it was 83.8%. The growth was 109% in test [7]; 100% in test [8]; 82.7% in test [9]; 90.8% in [10]; 92.9% in [11]; 107% in [12]. Further, the growth in [13] was 57.8%; in test [14], 94%; in test [15], 55.8%; in test [16] it was 87.8%; in test [17], 99.5%.

As to `CCOC(=S)Sc1ccc([N+](=O)[O-])cc1[N+](=O)[O-]`, the growth is 18.3% in [18]; 11.9% in [1]; 93.3% in [2]; 113% in [4]; 97.1% in test [5]; 99.2% in test [6]. Moreover, the growth in test [7] was 62.2%; in test [8], 98%; in [9] it was 102%; in [10] it was 83.6%; in [11], 24.1%; in [12], 61.7%. Also, the growth in test [13] was 35.4%; in test [14], 65.5%; in [15], 31%; in test [16], 101%; in test [17] it was 22.5%.

For `CC(C)(C)CC(C)(C)c1ccc(O)c(Cc2ccc(Cl)cc2Cl)c1`, the growth in [18] was -57.5% (active); in test [1] it was -10.7% (active); in test [2], -43.4% (active); in test [4], -86.5% (active); in test [5] it was -86.6% (active); in test [6] it was -82.8% (active). Besides, the growth is -93.7% (active) in test [7]; -23% (active) in test [8]; -81.1% (active) in test [9]; -72.9% (active) in [10]; -95.1% (active) in test [11]; -81.1% (active) in test [12]. Also, the growth in [13] is -84.9% (active); in test [15], -91.8% (active); in test [16], -89.1% (active); in test [17], -88.5% (active).

On to `O=C(/C=C/c1nnc2n(Cc3ccccc3)c(=O)c3c4c(sc3n12)CCCC4)c1ccccc1`, for which the growth in test [18] was -5.47% (active); in test [1], 1.69% (active); in test [2], 19.3%; in [4], 112%; in [5], 108%; in test [7] it was 68.4%. For the same compound, the growth is 110% in test [8]; 85.8% in [9]; -39.2% (active) in test [10]; 82.4% in test [11]; 93.2% in [12]; 9.38% (active) in test [13]. The growth in test [14] was 64.3%; in [15], 44.1%; in [16], 87.8%; in [17], 55.2%.

`CC1=CSC2=NC(c3ccc(Cl)c(Cl)c3)=CC(c3ccc(Cl)cc3)N12` (stereo not given): the growth in test [18] was 0.606% (active); in [1] it was 82.3%; in test [2] it was 29.1%; in test [4], 62.5%; in test [5], -19.9% (active); in [6] it was -52% (active). Moreover, the growth in [7] was 18%; in test [8], -1.12% (active); in test [9], 92.9%; in test [10], 21.3%; in test [11], 7.99% (active); in test [12] it was 10.4%. Moreover, the growth is 26.4% in test [13]; 54.3% in [14]; 3.71% (active) in [15]; 100% in test [16]; 56.8% in test [17].

In the case of `S=C(Cc1ccc(-c2ccccc2)cc1)N1CCOCC1`, the growth in test [18] is 101%; in test [1], 96.5%; in test [2] it was 102%; in test [4], 101%; in [5], 102%; in test [6], 113%. Moreover, the growth was 104% in [7]; 97.8% in test [8]; 103% in test [9]; 85.5% in test [10]; 96.6% in test [11]; 98.6% in [12]. Besides, the growth in test [13] was 103%; in test [14] it was 95.3%; in test [15], 98.6%; in [16], 103%; in test [17], 99.3%.

In the case of `Cn1c([N+](=O)[O-])cnc1/C=C1\Oc2ccc(Br)cc2C1=O`, the growth in [18] is 6.49% (active); in test [1] it was 6.2% (active); in test [2], -11.3% (active); in test [4], 3.03% (active); in test [6], -21.6% (active); in test [7], -37.3% (active). For the same compound, the growth in test [8] is -17.8% (active); in [9], 6.72% (active); in [10], 65.9%; in test [11], -41% (active); in test [12] it was -65.8% (active); in test [13] it was -65.3% (active). For the same compound, the growth was 3.52% (active) in test [14], -27.1% (active) in test [15], -51.7% (active) in test [16] and -45.8% (active) in test [17].

Consider `COc1ccc2oc(=O)cc(C3c4ccc([nH]4)C(c4cc(=O)oc5ccc(OC)cc45)c4ccc([nH]4)C(c4cc(=O)oc5ccc(OC)cc45)c4ccc([nH]4)C(c4cc(=O)oc5ccc(OC)cc45)c4ccc3[nH]4)c2c1` (stereo not given), for which the growth in test [18] was -15.9% (active); in test [1] it was -6.88% (active); in [2], -10.9% (active); in test [4] it was 0.347% (active); in test [5], 0.72% (active); in test [6] it was 19.7%. For the same compound, the growth was -85.2% (active) in test [7]; 8.18% (active) in test [8]; 5.87% (active) in test [9]; -28.7% (active) in [10]; -73.8% (active) in [11]; 1.62% (active) in test [12]. In addition, the growth in test [13] is -64.1% (active); in test [14], -29.7% (active); in test [15], -70.4% (active); in test [16] it was 30.5%; in [17], 1.11% (active).

Take `O/N=C1\CCC2CCCCC2C1` (stereo not given): the growth is 87.1% in test [18]; 104% in [1]; 112% in test [2]; 97.8% in test [4]; 105% in [5]; 105% in test [6]. Also, the growth in test [7] was 111%; in test [8], 108%; in test [9], 109%; in test [10] it was 94%; in test [11], 105%; in test [12] it was 104%. Moreover, the growth is 109% in test [13]; 93% in test [14]; 103% in [15]; 106% in test [16]; 106% in test [17].
